Data as given in PubChem BioAssay AID1259421 (Broad Institute, 2018).
Where “and” joins values, the source holds several entries; their conditions need not be identical. Identical values can stand only once. In all, about 6,400 compounds went through this assay and about 610 (9.5%) were called active. Rule as the data show it: active = activity change below about -70%; inconclusive = no clear call, values can overlap the other calls; inactive = above that. For the sample, actives were picked, then their nearest neighbours and some compounds at random. Where a structure was tested more than once in an assay, its records may differ in their call.

Assay: T. gondii ME49Luc in HeLa cells, luciferase assay, 72 h, no IFN-y (AID 1259421)
Settings: stronger effect = lower value, concentration not given here
For `CCC(C(N)=O)c1ccccc1` (configuration not stated), the activity change, negative = inhibition was -4.72% (inactive).
With `Fc1ccc(C(c2ccccc2)(c2ccccc2F)n2ccnc2)cc1` (configuration not stated) the activity change, negative = inhibition was -44.6% (inactive).
In the case of `O=C(O[C@@H]1Cc2c(O)cc(O)cc2O[C@@H]1c1ccc(O)c(O)c1)c1cc(O)c(O)c(O)c1`, the activity change, negative = inhibition is reported as -0.0246% (inactive).
In the case of `Cc1cc(=O)oc2c(C=O)c(O)ccc12`, the activity change, negative = inhibition is reported as 16.5% (inactive).
With `O=C(CCc1ccc(O)cc1)c1c(O)cc(O)cc1O[C@@H]1O[C@H](CO)[C@@H](O)[C@H](O)[C@@H]1O` the activity change, negative = inhibition was 6% (inactive).
With `C[C@]12CC[C@H]3[C@@H](CCC4=CC(=O)CC[C@@]43C)[C@@H]1CC[C@@H]2C(=O)CO` the activity change, negative = inhibition was -83.1% (active).
With `OCC1OC(O)C(F)C(O)C1O` (configuration not stated) the activity change, negative = inhibition was 8.12% (inactive).
In the case of `O=C1N[C@@H]2[C@@H](O)[C@@H](O)[C@H](O)[C@@H](CO)N2C1=O`, the activity change, negative = inhibition is reported as 11.7% (inactive).
With `N#Cc1ccc(NCCNCC(=O)N2CCC[C@H]2C#N)nc1` the activity change, negative = inhibition was -0.604% (inactive).
With `CC(=O)OCC(=O)[C@@]1(O)CCC2C3CCC4=CC(=O)CC[C@]4(C)[C@@]3(F)[C@@H](O)C[C@@]21C` (some centres not stated) the activity change, negative = inhibition was -4.8% (inactive).
In the case of `C=C1/C(=C\C=C2\CCC[C@]3(C)[C@@H]([C@H](C)CCCC(C)C)CC[C@@H]23)C[C@@H](O)C[C@@H]1O`, the activity change, negative = inhibition is reported as -54.9% (inactive).
In the case of `CCOC(=O)c1cnc[nH]1`, the activity change, negative = inhibition is reported as 7.3% (inactive).
With `CCCCCCCCCCCCN1CCCCCC1=O` the activity change, negative = inhibition was 10.1% (inactive).
In the case of `Cc1cc(-c2ncc(CC(=O)Nc3ccc(-c4cnccn4)cn3)cc2C)ccn1`, the activity change, negative = inhibition is reported as 5% (inactive).
With `COc1ccc(C[C@H](N)C(=O)N[C@@H]2[C@@H](CO)OC(n3cnc4c(N(C)C)ncnc43)[C@@H]2O)cc1` (some centres not stated) the activity change, negative = inhibition was -80.4% (active) and -91% (active).
With `C[C@H]1CC2C3CCC4=CC(=O)C=C[C@]4(C)[C@@]3(F)[C@@H](O)C[C@]2(C)[C@@]1(O)C(=O)COP(=O)(O)O` (some centres not stated) the activity change, negative = inhibition was -6.5% (inactive).
For `O=C(O)CC(O)(CC(=O)O)C(=O)O`, the activity change, negative = inhibition was -79.3% (active).
In the case of `CC(NCC(O)CP(=O)(O)CC1CCCCC1)c1ccc(Cl)c(Cl)c1` (configuration not stated), the activity change, negative = inhibition is reported as -2.11% (inactive).
With `CN([NH2+][O-])C(=O)N[C@@H]1[C@@H](O)[C@H](O)[C@@H](CO)O[C@@H]1O` the activity change, negative = inhibition was -1.36% (inactive).
With `N#C/C(=C/c1ccc(O)c(O)c1)C(N)=O` the activity change, negative = inhibition was 7.91% (inactive).
With `COC(=O)C1[C@H]2C[C@H]3c4[nH]c5ccccc5c4CCN3C[C@@H]2CC[C@@H]1O` (some centres not stated) the activity change, negative = inhibition was -3.89% (inactive).
In the case of `O=C(O)CN1CCN(CC(=O)O)CCN([C@H](CO)C(O)CO)CCN(CC(=O)O)CC1.[Gd]` (some centres not stated), the activity change, negative = inhibition is reported as 8% (inactive).
In the case of `CC(=O)O[C@]1(C(C)=O)CCC2C3C=C(Cl)C4=CC(=O)CC[C@]4(C)C3CC[C@@]21C` (some centres not stated), the activity change, negative = inhibition is reported as 2.15% (inactive) and -3.18% (inactive).
For `Cc1cc2c(OCC(CNC(C)(C)C)OC(=O)c3ccccc3)cccc2[nH]1` (configuration not stated), the activity change, negative = inhibition was 18.3% (inactive).
For `O=C1NCCc2[nH]c(-c3ccncc3)cc21`, the activity change, negative = inhibition was -75.8% (active).
For `CCNC(=O)[C@@H]1CCCN1C(=O)[C@H](CCCN=C(N)N)NC(=O)[C@H](CC(C)C)NC(=O)[C@@H](COC(C)(C)C)NC(=O)[C@H](Cc1ccc(O)cc1)NC(=O)[C@H](CO)NC(=O)[C@H](Cc1c[nH]c2ccccc12)NC(=O)[C@H](Cc1cnc[nH]1)NC(=O)C1CCC(=O)N1` (some centres not stated), the activity change, negative = inhibition was 9.62% (inactive).
In the case of `COc1cccc(O)c1O`, the activity change, negative = inhibition is reported as -4.12% (inactive).
In the case of `CCC(=O)O[C@@H](OP(=O)(CCCCc1ccccc1)CC(=O)N1C[C@H](C2CCCCC2)C[C@H]1C(=O)O)C(C)C` (some centres not stated), the activity change, negative = inhibition is reported as 11.7% (inactive).
In the case of `O=C(O)C1/C(=C\CO)OC2CC(=O)N21` (configuration not stated), the activity change, negative = inhibition is reported as 6.21% (inactive).
In the case of `O=C1NC(=O)C(c2cnc3ccccn23)=C1c1cn2c3c(cc(F)cc13)CN(C(=O)N1CCCCC1)CC2`, the activity change, negative = inhibition is reported as -84.1% (active).
With `c1ccc(C(NCc2cccnc2)(c2ccccc2)c2ccccc2)cc1` the activity change, negative = inhibition was 3.97% (inactive) and 35.4% (inactive).
For `CCCNC(=O)Nc1ccc(Oc2ncnc3cc(OC)c(OC)cc23)cc1Cl`, the activity change, negative = inhibition was 6.99% (inactive).
With `Nc1ccncc1N` the activity change, negative = inhibition was -3.18% (inactive).
With `CC1=NN(c2ccc(C(=O)O)cc2)C(=O)/C1=C\c1ccc(-c2cc(C)c(C)cc2[N+](=O)[O-])o1` the activity change, negative = inhibition was 27.1% (inactive).
For `Oc1ccc([C@@H]2Oc3ccc(O)cc3[C@@H]3CCC[C@@H]32)cc1`, the activity change, negative = inhibition was 6.56% (inactive).
In the case of `C[C@@H]1CC[C@]2(C(=O)O)CC[C@]3(C)C(=CCC4[C@@]5(C)CC[C@H](O)C(C)(C)C5CC[C@]43C)C2[C@H]1C` (some centres not stated), the activity change, negative = inhibition is reported as 8.22% (inactive).
For `O=C(O)CCc1nc2ccccc2[nH]1`, the activity change, negative = inhibition was 7.52% (inactive) and 21.6% (inactive).
With `N#CCC(=O)NN` the activity change, negative = inhibition was 10.7% (inactive).
With `O=c1c(-c2ccc(O)cc2)coc2c([C@@H]3O[C@H](CO)[C@@H](O)[C@H](O)[C@H]3O)c(O)ccc12` the activity change, negative = inhibition was -0.619% (inactive).
For `COc1cc([C@@H]2[C@H]3CO[C@@]4(O)C(=O)[C@@H]2C=C([C@H]2Oc5cc(O)cc(O)c5C(=O)[C@@H]2O)[C@@H]34)ccc1O`, the activity change, negative = inhibition was -0.383% (inactive).
In the case of `CC(C)[C@H]1c2ccc(F)cc2CC[C@@]1(CCN(C)CCCc1nc2ccccc2[nH]1)OC(=O)C1CC1`, the activity change, negative = inhibition is reported as -84% (active) and -73.8% (active).
With `N#Cc1cc(I)c(O)c([N+](=O)[O-])c1` the activity change, negative = inhibition was 10.2% (inactive).
In the case of `COc1ccc(-c2cc(=O)c3c(O)c(OC)c(OC)c(OC)c3o2)cc1OC`, the activity change, negative = inhibition is reported as -10.2% (inactive).
With `C[C@]12CCC3c4ccc(O)cc4CCC3C1CC[C@@H]2O` (some centres not stated) the activity change, negative = inhibition was -87.4% (active).
With `CC(NC(=O)CCc1nc2ccccc2c(=O)[nH]1)c1ccccc1` (configuration not stated) the activity change, negative = inhibition was 4.68% (inactive).
With `COc1cc2ncnc(Oc3cccc(NC(=O)Nc4cc(C(C)(C)C(F)(F)F)on4)c3)c2cc1OC` the activity change, negative = inhibition was -78.4% (active).
With `CN=C(NC)NCc1ccc(OC)cc1` the activity change, negative = inhibition was 0.956% (inactive).
With `Cc1occc(=O)c1O` the activity change, negative = inhibition was -2.72% (inactive).
For `CNC(=O)c1nn(C)c2c1C(C)(C)Cc1cnc(Nc3ccc(N4CCN(C)CC4)cc3)nc1-2`, the activity change, negative = inhibition was -73.5% (active).
In the case of `Cc1c(I)c(=O)n(-c2ccccc2)n1C`, the activity change, negative = inhibition is reported as 9.68% (inactive).
With `C=CCN1CCc2nc(N)sc2CC1` the activity change, negative = inhibition was 0.82% (inactive).
With `COc1ccc(CCN(C)CCCOc2ccc(S(=O)(=O)c3c(C(C)C)c4ccccc4n3C)cc2)cc1OC` the activity change, negative = inhibition was -76.5% (active).
In the case of `CCOC(=O)C(C)Oc1cccc2c(=O)n(CC(=O)Nc3ccc4c(c3)OCCO4)ccc12` (configuration not stated), the activity change, negative = inhibition is reported as 14.7% (inactive).
With `N#C/C(=C/c1ccc(O)c(O)c1)C(=O)NCc1ccccc1` the activity change, negative = inhibition was 27.2% (inactive).
For `OCC1OC(n2cnc3c(NC4CCCC4)ncnc32)C(O)C1O` (configuration not stated), the activity change, negative = inhibition was 1.64% (inactive).
With `CC(=O)c1ccc2c(c1)[C@@H]1C=CC[C@@H]1[C@H](c1cc3c(cc1Br)OCO3)N2` the activity change, negative = inhibition was -79.7% (active).
For `O=C(NCCc1ccc(O)c(O)c1)C12CC3CC(CC(C3)C1)C2`, the activity change, negative = inhibition was 1.2% (inactive).
With `COc1ccc2c(OCc3nnc4ccc(-c5ccccc5)nn34)ccnc2c1` the activity change, negative = inhibition was 4.78% (inactive).
For `CC(=O)O[C@@H]1CC[C@@]2(C)C(C[C@@H](OC(C)=O)[C@@]3(C)C4=CC(=O)O[C@@H](c5ccoc5)[C@]4(C)CCC23)C1(C)C` (some centres not stated), the activity change, negative = inhibition was 12.5% (inactive).
With `OCCN1CCN(CCCN2c3ccccc3Sc3ccc(Cl)cc32)CC1` the activity change, negative = inhibition was -81% (active).
With `COc1ccc(-c2cc(=O)c3c(O)cc(O)cc3o2)cc1` the activity change, negative = inhibition was 127% (inactive).
In the case of `O=c1[nH]cnc2ccccc12`, the activity change, negative = inhibition is reported as 0.966% (inactive) and 1.04% (inactive).
With `O=C1c2ccccc2S(=O)(=O)N1CCCN1CCN(c2ncccn2)CC1` the activity change, negative = inhibition was 6.33% (inactive).
In the case of `CC(C)(C)c1cc(/C=C(\C#N)C(N)=S)cc(C(C)(C)C)c1O`, the activity change, negative = inhibition is reported as -82.2% (active) and -86% (active).
In the case of `CN(CCOP(=O)(O)O)C(=N)N`, the activity change, negative = inhibition is reported as 22.7% (inactive) and 1.51% (inactive).
In the case of `COc1cccc2c1C(=O)c1c(O)c3c(c(O)c1C2=O)C[C@@](O)(C(=O)CO)C[C@@H]3O[C@H]1C[C@H](N)[C@H](O)[C@H](C)O1`, the activity change, negative = inhibition is reported as -78.1% (active) and -79.4% (active).
For `O=C(NCCCN1CCC2(CC1)OCc1ccccc12)[C@H]1CCCN1Cc1ccccc1`, the activity change, negative = inhibition was 18.8% (inactive).
With `O[n+]1ccccc1[S-].O[n+]1ccccc1[S-].[Zn+2]` the activity change, negative = inhibition was -66.7% (inactive).
With `NC(=S)N/N=C/c1ncccc1N` the activity change, negative = inhibition was -83.2% (active).
In the case of `Cc1cc(I)ccc1Nc1c(C(=O)NOCC2CC2)cc(F)c(F)c1F`, the activity change, negative = inhibition is reported as -58.9% (inactive) and -87.6% (active).
With `C[C@]12CCC(=O)C=C1CCC1C2[C@@H](O)C[C@@]2(C)C1CC[C@]2(O)C(=O)CO` (some centres not stated) the activity change, negative = inhibition was -3.05% (inactive).
In the case of `CCN(CC)CC1CCCCN1CC(=O)N1c2ccccc2C(=O)Nc2cccnc21` (configuration not stated), the activity change, negative = inhibition is reported as 5.74% (inactive) and 8.21% (inactive).
With `CCCCOc1ccc(CC(=O)NO)cc1` the activity change, negative = inhibition was -24.4% (inactive) and -36.9% (inactive).
In the case of `CCOC(=O)[C@H](CCc1ccccc1)N[C@H](C)C(=O)N1C2CCCCC2C[C@H]1C(=O)O` (some centres not stated), the activity change, negative = inhibition is reported as 14.3% (inactive) and 13.5% (inactive).
In the case of `CCOC(=O)C1=CCCC[C@H]1S(=O)(=O)Nc1ccc(F)cc1Cl`, the activity change, negative = inhibition is reported as 18.7% (inactive).
For `Cc1c(CN2CCN(C(=O)[C@H](C)O)CC2)sc2c(N3CCOCC3)nc(-c3cnc(N)nc3)nc12`, the activity change, negative = inhibition was -21.6% (inactive).
In the case of `CCOC(=O)C12CC1/C(=N/O)c1ccccc1O2` (configuration not stated), the activity change, negative = inhibition is reported as 10.1% (inactive).
